Assay results as given in PubChem BioAssay AID1304 (The Scripps Research Institute Molecular Screening Center, 2008).
The campaign covered roughly 220,000 compounds. About 800 (0.36%) were called active. Rule as the data show it: active = activation above about 33% (passing the limit was not always enough); inactive = the rest. Shown is part of a subset that was picked to be rich in actives.

biological target: Neuropeptide Y receptor type 1 (Homo sapiens) (UniProt P25929); test: NPY-Y1 receptor potentiators or agonists, primary screen, cell-based (AID 1304); settings: NPY-Y1 expressing cells, potentiator/agonist activation; at 3.6 µM; stronger effect = higher value;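 also: cells stimulated with NPY at EC10 then isoproterenol at EC100; 0% = low agonist plus stimulus and 100% = saturating agonist plus stimulus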
Sequence (P25929 whole entry, looked up): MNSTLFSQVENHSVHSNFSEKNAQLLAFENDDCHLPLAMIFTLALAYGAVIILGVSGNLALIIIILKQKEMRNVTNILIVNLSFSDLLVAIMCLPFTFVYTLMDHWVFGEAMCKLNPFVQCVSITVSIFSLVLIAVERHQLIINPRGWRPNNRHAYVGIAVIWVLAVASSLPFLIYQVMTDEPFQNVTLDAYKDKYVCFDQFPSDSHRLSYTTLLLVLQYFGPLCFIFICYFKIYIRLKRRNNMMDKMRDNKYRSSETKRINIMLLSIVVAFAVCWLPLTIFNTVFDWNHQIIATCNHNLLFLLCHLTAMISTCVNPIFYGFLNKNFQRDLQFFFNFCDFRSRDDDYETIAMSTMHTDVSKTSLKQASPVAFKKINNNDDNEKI

activation, inactive:
OCC1(CCc2ccccc2)CCN(Cc2ccc3nsnc3c2)CC1 -0.79%
CCn1c2ccccc2c2cc(NC(=O)CNC)ccc21 -3.25%
Cc1c(CN2CCCCC2)c(O)n(CCO)c(=O)c1C#N 10.5%
O=C(c1cc(COc2c(F)cccc2F)on1)N1CCSCC1 3.08%
Cc1ccc(OCC(O)CN2CCN(CC(O)COc3ccc(C)cc3Cl)CC2)c(Cl)c1 (centres undefined) 6.61%
CC(O)CNCCOc1cccc(Oc2ccccc2)c1 (centres undefined) -10%
Nc1nc(SCc2ccc([N+](=O)[O-])cc2)c2ncn(C3OC(CO)C(O)C3O)c2n1 (centres undefined) -25.4%
O=C(CSc1nnc(-c2ccncc2)n1-c1ccc(Cl)cc1)Nc1ccc(C(=O)O)cc1 -5%
CCCCN1C(=S)NC[C@@H]1C(C)CC (some centres undefined) -11.4%
CC(C)OP(=O)(OC(C)C)C(Nc1ccccc1)c1cccc([N+](=O)[O-])c1 (centres undefined) 6.2%
CCc1ccc2nc(Nc3ncc(C(C)=O)c(C)n3)nc(C)c2c1 9.28%
CCC(C)Cn1c(O)cc2nn(-c3nc4ccccc4s3)c(=O)c-2c1C (centres undefined) 13.9%
COc1cccc(CNC(=O)CCC2CCCN(Cc3ccc(OC(F)F)cc3)C2)c1 (centres undefined) 4.57%
O=C(NC(=S)N1CCc2ccccc21)c1ccco1 5.18%
CCOC(=O)CCCNC(=O)COC(=O)/C=C/c1ccc2c(c1)OCO2 -7.21%
CN(c1ccccc1)S(=O)(=O)c1ccc(Cl)c(C(=O)OCC(=O)NCc2ccco2)c1 16.8%
Cc1coc2cc3oc(=O)c(CCC(=O)O)c(C)c3cc12 -7.91%
CCOC(=O)c1cccc(NC(=O)CN(c2ccc(C)cc2)S(=O)(=O)c2c(C)noc2C)c1 18.8%
CC(C)(C)NC(=O)COc1ccc(CNc2ccc3[nH]c(=O)[nH]c3c2)cc1 2.35%
S=c1[nH]nc(-c2cc(-c3ccccc3)n[nH]2)n1/N=C/c1c2ccccc2cc2ccccc12 6.62%
COC(=O)C1=C(C(=O)OC)C2(OC1c1ccc(Br)cc1)C(=O)c1ccccc1C2=O (centres undefined) 2.63%
O=C(Nc1nnc(Cc2ccc(Cl)cc2)s1)c1ccncc1 -10.8%
Cc1ccn(-c2cccc(-n3ccc(C)n3)n2)n1 -27.2%
CC(O)c1nc2c(c(=O)n(C)c(=O)n2C)n1C (centres undefined) 11.7%
CC(=O)c1ccc(NC(=O)Nc2ccc([N+](=O)[O-])cc2C)cc1 -8.87%
O=C(O)/C=C/C(=O)Nc1ccc(F)cc1F -9.35%
CCSc1sc(CC)cc1C=O -2.95%
CC(C)NC(=O)c1ccc(Sc2ccccc2)c([N+](=O)[O-])c1 4.46%
Clc1ccc(C2=CSC3=Nc4cccc5cccc(c45)N23)cc1 -26.6%
Cc1nn2c(NCCN(C)C)c3c(nc2c1-c1ccccc1)CCC3 22.6%
CC(=O)N(CCCN(C)C)c1nc2ccc(C)cc2s1 -7.71%
CCNS(=O)(=O)c1ccc(NC(=O)Nc2cccc(OC)c2)cc1 13.3%
Cc1cc(NC(=O)COC(=O)COc2ccc(Cl)cc2C)c([N+](=O)[O-])cc1C -0.92%
O=S(=O)(Nc1ccccn1)c1cccc(S(=O)(=O)c2ccc(Cl)cc2)c1 -10.4%
COc1ccc(C2c3[nH]c4ccccc4c3CCN2CCCn2cccn2)cc1C (centres undefined) -23.6%
CCc1cc(-c2n[nH]c(=S)n2CC(C)C)cs1 -23.7%
COc1ccc(NC(=O)c2nc(-n3nc(C)cc3C)ccc2Cl)cc1Cl 9.04%
COc1ccc(C(=O)Nc2ccc(-n3nncc3C(C)(C)C)cc2)cc1 1.57%
CCc1nnc(NC(=O)CCN(c2ccc(C)cc2)S(=O)(=O)c2ccccc2)s1 1.52%
COC(=O)c1ccc(COC(=O)c2cnccn2)cc1 -11.9%
Cc1ccc(C(=O)Nc2nnc(-c3cccs3)s2)cc1C 19.3%
O=C(CC1SCCNC1=O)Nc1ccc(Cl)c(Cl)c1 (centres undefined) 8.97%
CO/N=C/c1cn(-c2ccc(Cl)cc2)nn1 -2.97%
O=c1c(-c2ccccc2)coc2cc(O)ccc12 2.99%
C#CCOCCOCCOCCNc1nc(N2CCN(C(=O)C(Cc3ccc(O)cc3)n3cc(C(N)CC(C)C)nn3)CC2)nc(N2CCN(C(=O)C(Cc3ccc(O)cc3)n3cc(C(N)C(C)CC)nn3)CC2)n1 (centres undefined) 11.7%
COC(=O)c1sc(C(F)(F)F)c(-c2ccccc2)c1S(=O)(=O)N(C)C 5.29%
Cc1cc(/C=C2/SC(=O)N(CC(=O)N3CCCC3)C2=O)ccc1N1CCOCC1 15.8%
O=S(=O)(c1ccc(F)cc1)N1CC=C(c2ccccc2)CC1 -6.53%
Cc1ccc(-c2ccc(/C=C(\C#N)C(N)=S)o2)c([N+](=O)[O-])c1 8.63%
C#CCOCCOCCOCCNc1nc(N2CCN(C(=O)[C@H](Cc3ccc(O)cc3)n3cc(C(N)CC(C)C)nn3)CC2)nc(N2CCN(C(=O)[C@H](CCC(=O)O)n3cc(C(N)[C@H](C)CC)nn3)CC2)n1 (some centres undefined) -15%

activation, active:
CSc1nc(-c2ccco2)nn1C(=O)c1ccccc1Cl 56.1%
O=C(Nc1ccc2c(c1)CCC2)c1cccc(S(=O)(=O)Nc2ccccc2Cl)c1 54.9%
COc1ccc2[nH]c3ccc(OC)cc3c2c1 64.7%
COCCCNC(=O)c1ccc(CNS(=O)(=O)c2ccc(NC(C)=O)cc2)cc1 36.8%
CC(=O)c1ccc(NC(=O)C2CC(=O)Nc3nc4ccccc4n32)cc1 (centres undefined) 46.6%
COC(=O)c1sc(-c2ccc(C(C)(C)C)cc2)cc1NC(=O)/C=C/C(=O)O 51.4%
CCNS(=O)(=O)c1ccc(NC(=O)Nc2cccc(C(F)(F)F)c2)cc1 47.1%
O=[N+]([O-])c1cc(Cl)cc(/C=N/NC(=S)Nc2cc(S(=O)(=O)N3CCOCC3)ccc2Cl)c1O 77.5%
Cc1coc2c(O)cc3c(c12)OC1(N2CCCCC2)C(=O)NCCCC31 (centres undefined) 90.8%
